# Reference: the supplement of paper PMC7156485
# What was measured:
# Settings in all cases: concentration: 10 µM; 24 h
# HCC1569 [1] = assay: cell number relative to DMSO (% of DMSO); higher = more cells (less growth inhibition / toxicity)
# Procedure, shortened: (§1)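 After 24 h at 37 °C with compounds at 10 µM, in triplicate, HCC1569 and TDF cells were fixed with 3.7% formaldehyde. Immunostaining used a rabbit anti-H1.0 antibody and an AlexaFluor 647 secondary, with DAPI, and six fields per well were imaged at ×10. H1.0 nuclear intensity or cell number is presented as percent of the plate control, from the median of replicates, with HCC1569 values smoothed for positional effects.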
# TDF [2] = assay: as above
# Procedure, shortened: as §1
# TDF [3] = assay: H1.0 immunofluorescence intensity relative to DMSO (% of DMSO); higher = stronger H1.0 induction, active = 120 or more
# Procedure, shortened: as §1
# HCC1569 [4] = assay: H1.0 immunofluorescence intensity relative to DMSO (% of DMSO); higher = stronger H1.0 induction, active = 140 or more
# Procedure, shortened: as §1
# 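Wherever H1.0 immunofluorescence intensity relative to DMSO is given: TDF is a line of transformed human dermal fibroblasts of mesenchymal origin.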
# 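Wherever cell number relative to DMSO is given: TDF denotes transformed human dermal fibroblasts of mesenchymal origin.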
SMILES,cell number (HCC1569 [1]),cell number (TDF [2]),H1.0 immunofluorescence intensity (TDF [3]),H1.0 immunofluorescence intensity (HCC1569 [4])
"O=C1CC(=O)c2c(Cl)c(Cl)c(Cl)c(Cl)c21 [4,5,6,7-tetrachloro-1H-indene-1,3(2H)-dione]",101,103,117 (inactive),99.1 (inactive)
CC(CCc1ccccc1)NCC(O)c1ccc(O)c(C(N)=O)c1.Cl (stereo not given) [Labetalol hydrochloride],101,106,83.5 (inactive),99.3 (inactive)
"CCCCCCCCC=CCCCCCCCC(=O)OCC(CO)OC(=O)CCCCCCCC=CCCCCCCCC (stereo not given) [1,2-Dioleoyl-glycerol (18:1)]",100,104,95.2 (inactive),101 (inactive)
CNCCNS(=O)(=O)c1cccc2cnccc12.Cl.Cl [H-8 dihydrochloride],105,101,91.8 (inactive),77.5 (inactive)
"CCCCCC(O)C=CC1C(O)CC(O)C1CC=CCCCC(=O)O (stereo not given) [9b,11a Prostaglandin F2]",100,98,93.3 (inactive),97.5 (inactive)
COc1ccc(N2C(=O)CSC2c2cccc(Br)c2)c(OC)c1 (stereo not given),59.5,10.8,156 (active),146 (active)
CCCCCC=CCC=CCC(O)C=CC=CCCCC(=O)O (stereo not given),102,90.4,96.8 (inactive),101 (inactive)
"Cl.c1ccc(C2CN3CCSC3=N2)cc1 (single isomer, unassigned; (-)) [(-)-Tetramisole hydrochloride]",108,97.3,92.4 (inactive),98.7 (inactive)
CC1=C(C(=O)O)N2C(=O)C(NC(=O)C(N)c3ccccc3)C2SC1 (stereo not given) [Cephalexin hydrate],104,111,102 (inactive),96.5 (inactive)
COc1ccc2cc(C(C)C(=O)O)ccc2c1 (stereo not given) [Naproxen],99.9,83.8,98.1 (inactive),109 (inactive)
